Results on 40 compounds are retold here after PubChem BioAssay (NCATS).

Several values for one entry are separate records, joined by “and”; a condition that tells them apart may be missing. Equal values may be shown once. Results filed as inconclusive are left out. Where a structure was tested more than once in an assay, its records may differ in their call. Activity calls are given as the source filed them. The call rests on the fitted dose curve; in most records, active means well fitted activation curve with a large enough effect; inconclusive means small, poorly fitted or top-dose-only effect; inactive means no such curve, though single readings can be large or run the other way.
Potency means the concentration at half of the fitted maximal effect.

Chain of Cellular tumor antigen p53 (Homo sapiens) (P04637 whole entry, looked up): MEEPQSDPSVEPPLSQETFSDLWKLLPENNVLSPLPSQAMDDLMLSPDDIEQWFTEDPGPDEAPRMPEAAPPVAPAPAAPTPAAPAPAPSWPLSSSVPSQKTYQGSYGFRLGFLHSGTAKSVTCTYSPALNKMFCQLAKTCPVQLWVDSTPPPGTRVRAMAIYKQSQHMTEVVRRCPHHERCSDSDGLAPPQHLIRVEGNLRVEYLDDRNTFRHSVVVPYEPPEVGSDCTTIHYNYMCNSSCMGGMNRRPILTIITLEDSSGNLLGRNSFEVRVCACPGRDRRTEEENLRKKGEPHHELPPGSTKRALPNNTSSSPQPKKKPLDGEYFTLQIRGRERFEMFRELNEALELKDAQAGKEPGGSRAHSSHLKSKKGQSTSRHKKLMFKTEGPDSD

For the assay, the target named is Cellular tumor antigen p53 (Homo sapiens) (UniProt P04637). Put plainly: Primary qHTS for small molecule compounds that upregulate eGFP-tagged delta133p53alpha (in N-terminal) cells. (AID 2060322). Further: nearly all actives have a fitted effect of over 75% in size.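 On activation: series mostly up to about 56 µM; 0% = DMSO vehicle and 100% = reference activator.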 The note with it: NCI-H358 eGFP-delta133p53alpha fluorescence, 24 h; activation: hits give high values. The gist of the method:
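NCI-H358 cells pre-induced 24 h with 10 ng/ml doxycycline to express N-terminal eGFP-delta133p53alpha, then dosed 24 h at 37C without doxycycline; fixed, Hoechst-stained, GFP intensity by laser scanning cytometry, normalized to DMSO (0%) and 57.5 uM 5-azacytidine (100%).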
Take `O=C(OCCN1CCOCC1)C1(c2ccccc2)CCCCC1`: the activation was -19.6% (inactive).

In the case of `O=C1N=C(O)CN1/N=C/c1ccc(-c2ccc([N+](=O)[O-])cc2)o1`, the activation was 5.02% (inactive) and 6.04% (inactive).

On to `NC[C@@H]1O[C@H](C23CC4CC(CC(C4)C2)C3)Cc2c1ccc(O)c2O`, for which the activation was 44.4% (inactive).

With `COc1ccc(-c2cc3ncc(C)n3c(Nc3ncccc3C(N)=O)n2)cc1OC`, the activation is 2.48% (inactive).

Turning to `O=C(/C=C/c1ccc(O)c(O)c1)OCCc1ccccc1`, the activation was -0.816% (inactive).

With `COc1ccc(Br)cc1S(=O)(=O)NC(=O)/C=C/c1ccccc1Cc1ccc2ccccc2c1`, the activation was -15.8% (inactive).

As to `C=CCN1CCc2c(cc(O)c(O)c2Cl)C(c2ccccc2)C1` (stereo unspecified), the activation was -14.2% (inactive).

Turning to `C=CC1(C)CC(=O)C2(O)C(C)(O1)C(OC(C)=O)C(O)C1C(C)(C)CCC(O)C12C` (stereo unspecified), the activation was -19.1% (inactive).

For the compound `Nc1ncnc2c1ncn2C1CCCC1`, the activation is -5.11% (inactive).

In the case of `C[C@H]1c2cccc(O)c2C(O)=C2C(=O)[C@]3(O)C(O)=C(C(N)=O)C(=O)[C@@H](N(C)C)[C@@H]3[C@@H](O)[C@@H]21`, the Potency is 15.5 µM (active) and 2.73 µM (active); the activation is -2.21% (inactive).

For the compound `CCCOc1ccc(C(=O)OCCN(CC)CC)cc1N`, the activation is 9.6% (inactive) and the Potency is 24.3 µM (active).

Regarding `N#Cc1cc([N+](=O)[O-])c2sc(C(N)=O)[n+]([O-])c2c1`, the activation was -56.4% (inactive).

In the case of `Oc1ccc(/C=C/c2ccc(/C=C/c3ccc(O)cc3)c(Br)c2)cc1`, the Potency was 3.38 µM (active).

For the compound `O=c1cc(-c2ccccc2)oc2c(O)c(O)ccc12`, the activation is -43.5% (inactive).

Regarding `O=c1oc(Cl)c(Cl)c2ccccc12`, the activation was 3% (inactive).

Regarding `NC(Cc1ccc(Cl)cc1)C(=O)O` (stereo unspecified), the activation is -15.1% (inactive) and -12.2% (inactive).

For the compound `COc1cccc2c1[C@@H]1CN(CCCCn3c(=O)[nH]c4c(sc5ncc(-c6ccccc6)nc54)c3=O)C[C@@H]1CO2`, the activation is -97.6% (inactive).

On to `Cc1cc2c(C(C)C)c(O)c(O)c(C=O)c2c(O)c1-c1c(C)cc2c(C(C)C)c(O)c(O)c(C=O)c2c1O`, for which the Potency was 24.6 µM (active) and the activation was -36.4% (inactive).

As for `O=C(NCC1CCCCN1)c1cc(OCC(F)(F)F)ccc1OCC(F)(F)F` (stereo unspecified), the Potency was 27.3 µM (active) and the activation is 9.6% (inactive).

With `Cc1coc2c1C(=O)C(=O)c1c-2ccc2c1CCCC2(C)C`, the activation is 36.5% (inactive) and the Potency is 8.49 µM (active).

On to `Cn1cc(C(F)(F)F)nc1-c1ccc(OCC(O)CNCCOc2ccc(O)c(C(N)=O)c2)cc1` (stereo unspecified), for which the activation is -30.5% (inactive).

With `O=C(O)C1=CC(=C(c2ccc(O)c(C(=O)O)c2)c2ccc(O)c(C(=O)O)c2)C=CC1=O`, the activation is -71.6% (inactive).

For `CC(C)[C@H](C(=O)Nc1ccc(C(=O)NO)cc1)c1ccccc1`, the Potency is 30.6 µM (active) and the activation is 66.7% (inactive).

For `C#CCN(C)CCCOc1ccc(Cl)cc1Cl`, the activation was -2.51% (inactive) and -6.18% (inactive).

`OCCN1CCN(CC/C=C2/c3ccccc3Sc3ccc(C(F)(F)F)cc32)CC1`: the activation was -48.7% (inactive).

Consider `C[n+]1cc2c3c(ccc2c2ccc4cc5c(cc4c21)OCO5)OCO3`, for which the Potency was 1.9 µM (active) and 2.39 µM (active).

On to `CC(=O)N(O)CCCCCNC(=O)CCC(=O)N(O)CCCCCNC(=O)CCC(=O)N(O)CCCCCN`, for which the Potency was 1.36 µM (active) and the activation was 41.2% (inactive).

Regarding `NC1(C(=O)O)CC1`, the activation is -6.03% (inactive).

`Cc1c(-c2ccc(O)cc2)n(Cc2ccc(OCCN3CCCCCC3)cc2)c2ccc(O)cc12`: the Potency is 38.9 µM (active) and the activation was -20.9% (inactive).

For the compound `CCCCCCCCCC(=O)NC(CN1CCOCC1)[C@H](O)c1ccccc1` (stereo partly specified), the activation is -7.14% (inactive).

On to `COc1ncnc(NS(=O)(=O)c2ccc(N)cc2)c1OC`, for which the activation was 26.8% (inactive) and the Potency is 27.3 µM (active).

As for `N#C/C(=C\c1ccc(O)c(O)c1)C(=O)c1ccc(O)c(O)c1`, the activation was -3.67% (inactive).

For the compound `COC(=O)C1=C(C)NC(C)=C(C(=O)OC)C1c1ccccc1[N+](=O)[O-]`, the activation is -16.4% (inactive) and -36.9% (inactive).

In the case of `Clc1ccccc1CN1CCc2sccc2C1`, the activation is 16.7% (inactive) and the Potency is 17.2 µM (active).

In the case of `N#C/C(=C\c1ccc(O)c(O)c1)C(=O)NCCc1ccccc1`, the activation is -26.1% (inactive).

Consider `Brc1c(Br)c(Br)c2n[nH]nc2c1Br`, for which the activation was -52.8% (inactive).

With `CC1=C(CC(=O)O)c2cc(F)ccc2/C1=C\c1ccc(S(C)=O)cc1` (stereo unspecified), the activation is 19.2% (inactive) and 25% (inactive).

As for `OCc1cc(C(O)CNCCCCCCOCCCCc2ccccc2)ccc1O` (stereo unspecified), the activation was 13.4% (inactive) and 3.4% (inactive).

Regarding `NNc1nncc2ccccc12`, the activation is 19.2% (inactive) and 11.4% (inactive) and 5.29% (inactive).

Take `CCCOc1ccc2nc(NC(=O)OC)[nH]c2c1`: the activation was 62.8% (inactive) and the Potency was 0.0685 µM (active).
